# Sampled rows, rich in hits. Any-hit rate of the full collection: about 1.6%.
# KCNQ2 pot = potentiators of rat KCNQ2 potassium channel; Potassium voltage-gated channel subfamily KQT member 2 (Rattus norvegicus), O88943; CHO-K1 KCNQ2, FluxOR thallium flux fluorescence; stronger effect = higher value; B-score at 10 µM; actives 0.54% (n = 310,000); AID 2239, 2010;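 active = fluorescence ratio B-score at least 3 SD of library B-scores, with initial fluorescence B-score within 3 of them, cut at about 5.3 in these data; same plate scores as AID 2156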;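 note: B-score of peak minus minimum over baseline fluorescence ratio after K+ and Tl+ stimulus; positive B-score means potentiation of KCNQ2 with more thallium influx and brighter signal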
# KCNQ2 block = rat KCNQ2 potassium channel inhibitors, primary screen, cell-based, CHO-K1, FluxOR thallium flux, B-score. Potassium voltage-gated channel subfamily KQT member 2 (Rattus norvegicus), O88943. 20 min; stronger effect = lower value. B-score at 10 µM. actives 1.1% (n = 310,000). AID 2156, 2009;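 active = fluorescence ratio B-score at most minus 3 library SDs, with starting brightness B-score within 2 library SDs, cut at about -5.5 in these data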
# * hit, by the source's call; i = inactive; nt = not tested or not shown.
SMILES,KCNQ2 pot,KCNQ2 block
Cn1nc(-c2ccc(N3CCCCC3)c(NC(=O)c3ccco3)c2)c2ccccc2c1=O,-5.6,-5.6*
N#CC(C(=O)NC1CCCCC1)=C1CCCCCC1,0.11,i
CN(CCCN1CCOCC1)C(=O)c1cc(COc2cccc(C(F)(F)F)c2)on1,nt,i
CN(Cc1ccccc1)C(=O)COC(=O)C1CCN(S(=O)(=O)c2ccc(Cl)c(C(F)(F)F)c2)CC1,0.32,i
CC(C)OP(=O)(OC(C)C)C(NC(=O)c1ccc(Br)cc1)c1ccccc1 (centres undefined),-7.95,-7.95*
CCCCNC(=O)CSc1nnc(Cc2ccc(Cl)c(Cl)c2)c(=O)[nH]1,nt,i
Cc1cc(-c2n[nH]c(=S)n2-c2ccc(F)cc2)nn1C,-6.33,-6.33*
CC(C)Cc1ccc(CN2CCCC(NC(=O)c3ccnn3C)C2)cc1 (centres undefined),nt,i
CCOCC(=O)Nc1c(C(=O)N2CCN(c3ncccn3)CC2)oc2ccccc12,0.31,i
CC1Cc2nc(SCC(=O)Nc3nc4ccccc4s3)n(C)c(=O)c2S1 (centres undefined),3.97,i
Cc1ccc(S(=O)(=O)NCCC(=O)Nc2ccc(Cl)c(Cl)c2)cc1,nt,i
COc1cccc(NC(=O)Cc2nnc(SCC(=O)NC3CCCCC3)n2C)c1,0.09,i
O=C(COn1nnc2ccc(Cl)cc21)Nc1ccc(F)cc1,nt,i
c1ccc(CNc2ncnc3ccccc23)cc1,1.06,i
Cc1c(C(=O)N(C)CCCCN2CCOCC2)oc2c(F)cccc12,nt,i
O=C(Cc1ccc(Cl)c(Cl)c1)Nc1ccccc1N1CCOCC1,0.67,i
COc1cc2ccccc2cc1C(=O)Nc1sc2c(c1C(N)=O)CCN(C(C)C)C2,-5.88,-5.88*
CC(=O)Nc1ccc(NC(=O)C(C)OC(=O)CSc2ccc(Br)cc2C)cc1 (centres undefined),nt,i
CC1N(C(=O)N2CCOCC2)CCN1S(=O)(=O)c1cccc(C(F)(F)F)c1 (centres undefined),1.52,i
Cc1ccnc(Nc2nc(-c3sc(C)nc3C)cs2)c1,2.9,i
COc1ccccc1Nc1cc(C(=O)N2CCc3ccccc3C2)c2ccccc2n1,-6.28,-6.28*
O=C(COc1ccc2ccccc2c1)NNC(=O)Nc1ccccc1F,nt,i
COc1ccccc1NC(=O)c1cc(C)nc2ccccc12,nt,i
O=C(C1CCN(S(=O)(=O)c2ccc(F)cc2)CC1)N1CCCC(C(F)(F)F)C1 (centres undefined),0.02,i
CC(Oc1ccc(F)cc1)C(=O)Nc1cc(S(=O)(=O)N2CCOCC2)ccc1N1CCCCC1 (centres undefined),-8.14,-8.14*
SMILES,KCNQ2 pot,KCNQ2 block
COc1cccc(-n2c(CN3CCN(c4cccc(C)c4)C(C)C3)nc3ccc([N+](=O)[O-])cc3c2=O)c1 (centres undefined),-5.78,-5.78*
COc1cccc(CNC(=O)C2=C(C)C(=O)OC23CCC(C)CC3)c1 (centres undefined),-6.9,-6.9*
O=C(OCC(=O)N(CCc1ccccc1)Cc1ccccc1)c1cc(S(=O)(=O)N2CCOCC2)ccc1F,nt,i
Cc1ccc(C(=O)N/C(=C/c2cccnc2)C(=O)N2CCCCCC2)cc1,0.77,i
COc1cc(NC(=O)c2cc(-c3ccccc3)on2)cc(OC)c1OC,nt,i
OCCNc1ncnc2c1c(-c1ccccc1)c(-c1ccccc1)n2Cc1ccco1,nt,i
Cc1ccc(C)n1-c1ccc(C(=O)NN)s1,-5.68,-5.68*
COC(=O)Cn1ccc2cc(S(=O)(=O)N3CCCCC3)ccc21,nt,i
CCc1cccc(NC2c3ccccc3C(=O)N2c2ccc(C)cn2)c1 (centres undefined),-7.55,-7.55*
CCn1c(=O)c([N+](=O)[O-])c(Cl)c2ccccc21,-6.65,-6.65*
O=C(c1ccc(Cl)c(S(=O)(=O)NCc2ccccc2)c1)N1CCN(c2ccccn2)CC1,-5.77,-5.77*
O=c1nc(-c2ccccc2)c2cc(SC(F)F)ccc2[nH]1,nt,i
COc1ccc(S(=O)(=O)N2CCCCCC2)cc1C(=O)N(C)Cc1ccccc1F,-5.81,-5.81*
O=C(Nc1ccc(F)cc1)Nc1ccccc1F,3.18,i
CCCN(CC1CC1)C(=O)COc1ccccc1C(=O)NCc1ccccc1,-7.74,-7.74*
CCN1C(=O)/C(=C/c2ccc(C)s2)SC1=Nc1ccc(OC)cc1,-6.31,-6.31*
Cc1cc(Nc2ccccc2)c2c([N+](=O)[O-])ccc(C)c2n1,-7.35,-7.35*
CCOC(=O)c1c(N)sc(N)c1C(=O)OCC,9.73*,i
Cc1ccc(OCC(=O)N2CCc3ccccc3C2)c(Br)c1,nt,i
O=C(O)c1cnn(-c2nc(-c3cccc(F)c3)cs2)c1C(F)(F)F,0.46,i
O=[N+]([O-])c1c(Nc2ccccc2O)ccc2nonc12,1.27,i
Cc1ccc2c(c1)-c1ncc(C(=O)c3cc(Br)ccc3O)cc1CO2,-7.43,-7.43*
CC1CC2(CCCCC2)Nc2ccc3ccccc3c21 (centres undefined),nt,i
CCOC(=O)Cn1c(S(=O)(=O)Cc2ccccc2)nc2ccccc21,0.3,i
O=C(CSCc1ccc(Cl)cc1)NN=C1CCCC1,6.83*,i
SMILES,KCNQ2 pot,KCNQ2 block
COc1ccc(C(=O)N(CCc2ccccc2)Cc2cccs2)c(OC)c1,nt,i
Cc1ccc(C(=O)N2CCCC(C(=O)Nc3cccc(-c4ccc(F)cc4)c3)C2)cn1 (centres undefined),nt,i
CCCC[C@@H]1CNC(=O)C(=O)N1CCCc1cc(OC)c(OC)c(OC)c1,0.48,i
COc1ccc2c(c1OC)C(=O)OC2N1C(=O)CC[C@H]1C(=O)Nc1ccc2c(c1)OCO2 (some centres undefined),nt,i
CC(C)(C)c1ccc(C(=O)Nc2nnc(C3=COCCO3)o2)cc1,3.63,i
CC1Cc2cc(S(=O)(=O)N3CCC(C(=O)N(C)Cc4ccccc4)CC3)ccc2N1C(=O)C1CC1 (centres undefined),nt,i
Cc1cc2c(c(=O)o1)C(c1ccc([N+](=O)[O-])o1)C(C#N)=C(N)O2 (centres undefined),7.7*,i
CCOc1ccc(NS(=O)(=O)c2coc(C(N)=O)c2)cc1,0.07,i
CCOCCCNC(=O)c1cc2c(-c3ccc(Cl)cc3)nn(C)c2s1,0.84,i
Cc1ccc(C)c(C2NC(=O)c3ccccc3N2)c1 (centres undefined),-5.57,-5.57*
COc1ccc(NC(=O)CN(c2ccc(OC)cc2)S(=O)(=O)c2ccc(OC)c(OC)c2)cc1,nt,i
COCCN(C(=O)CSc1nc2ccc(OC)cc2[nH]1)c1c(N)n(Cc2ccccc2)c(=O)[nH]c1=O,nt,i
CNCc1c(C)nn(-c2ccccc2)c1C,10.3*,i
O=C(Cc1ccccc1)NCC(=O)N1CCN(c2ccccc2)CC1,0.43,i
CCOC(=O)N1CCN(C(=O)c2oc3ccc(S(=O)(=O)N(CC)CC)cc3c2C)CC1,3.03,i
O=C(OC1CCN(c2ncc(C(F)(F)F)cc2Cl)CC1)c1ccccc1,nt,i
CCC1CCCCN1C(=O)C1CC(c2cc(Cl)c(OC)cc2OC)=NO1 (centres undefined),-6.23,-6.23*
COc1ccc(C(=O)NNC(=O)COc2ccc(Cl)cc2C)cc1S(=O)(=O)N1CCOCC1,-5.6,-5.6*
O=C(CN(c1cccc(Cl)c1)S(=O)(=O)c1ccc(Cl)cc1)N1CCc2ccccc2C1,-6.54,-6.54*
C/C(=N\NC(=S)NCCc1ccccc1)c1ccc(O)cc1O,0.01,i
CCc1c(C)nc(SCC(=O)N2C(C)CCCC2C)[nH]c1=O (centres undefined),0.11,i
CCOC(=O)CN(C(=O)c1snc(C(N)=O)c1N)C(C(=O)NC1CCCCC1)c1ccc(F)cc1 (centres undefined),3.56,i

# Screening results (PubChem BioAssay)
